In PubChem BioAssay (Tox21):
Records with an inconclusive call do not appear. Activity calls are given as the source filed them. Calls come from the whole dose curve; as a rule, active = well fitted curve in the direction sought with a large enough effect in the repeat runs; inconclusive = weak or mixed curves; inactive = no such curve, though single readings can be large; an effect the other way counts as inactive or inconclusive.

Assay: qHTS assay to identify small molecule agonists of the RXR signaling pathway - cell viability counter screen (AID 1159529); note: nearly all actives have a fitted effect of over 50% in size; note: potency is the fitted concentration of half-maximal effect
Conditions: RXR-alpha-bla HEK293T viability, CellTiter-Glo, 16 h; series mostly up to 76.8 µM; activity change, negative = cytotoxicity: at the top concentration
Outline: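 RXR-alpha-UAS-bla HEK 293T cells in medium with 2% charcoal-stripped FBS were pre-incubated 5 hr, then compound-treated 16 hr at 37 C. Viability was read by CellTiter-Glo luminescence in the same wells as the beta-lactamase assay, with tetraoctyl ammonium bromide as positive control.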
% is set by controls: 0 for no effect and ±100 for the full control effect.

Compound	activity change, negative = cytotoxicity	Potency
CC(C)C=O	-0.85% (inactive)	–
COC(=O)CS	-5.72% (inactive)	–
CCOc1cccc(-n2cc(C(=O)N3CCN(c4cc(C(=O)O)c5ccccc5c4)CC3)nc2-c2ccc(C)cc2)c1	-18.9% (inactive)	–
CCCCC(CC)COP(=O)(O)O (stereo not given)	-6.98% (inactive)	–
CC(=O)NC1(c2cccc(F)c2)CCN(CC[C@@]2(c3ccc(Cl)c(Cl)c3)CN(c3ccccc3)C(=O)CO2)CC1	–	19.6 µM (active)
CCOC(=O)c1ccccc1C(=C1C=C(Br)C(=O)C(Br)=C1)c1cc(Br)c(O)c(Br)c1	11.1% [at 35.3 µM] (inactive)	–
Cc1ccc(OC(=O)c2ccccc2O)cc1	-22.8% (inactive)	–
C=Cc1ccc(S(=O)(=O)O)cc1	-11.2% (inactive)	–
C[C@H]1c2cccc(O)c2C(O)=C2C(=O)[C@]3(O)C(O)=C(C(N)=O)C(=O)[C@@H](N(C)C)[C@@H]3[C@@H](O)[C@@H]21	15.9% [at 35.3 µM] (inactive)	–
CC(C)=CCC/C(C)=C/CC/C(C)=C/C(=O)OCC(=O)[C@@]1(O)CC[C@H]2[C@@H]3CCC4=CC(=O)C=C[C@]4(C)[C@H]3[C@@H](O)C[C@@]21C	-22.5% [at 35.3 µM] (inactive)	–
C=CC(=O)OCC1CC2CC1C1CCC(COC(=O)C=C)C21 (stereo not given)	–	43.6 µM (active)
CCOc1ccc(Cc2nccc3cc(OCC)c(OCC)cc23)cc1OCC	0.451% [at 35.3 µM] (inactive)	–
CC1=C(Br)C(=O)C(Br)=C/C1=C(/c1ccccc1S(=O)(=O)O)c1cc(Br)c(O)c(Br)c1C	3.81% [at 35.3 µM] (inactive)	–
CCC(C)COC(C)=O (stereo not given)	-0.528% (inactive)	–
COc1ccccc1N1CCN(CCCCNC(=O)c2ccc(-c3ccc(C(C)=O)cc3)cc2)CC1	-12.4% [at 35.3 µM] (inactive)	–
Nc1nnc(-c2ccc([N+](=O)[O-])o2)o1	-23.7% (inactive)	–
CC(C)c1nc(CN(C)C(=O)N[C@H](C(=O)N[C@@H](Cc2ccccc2)C[C@H](O)[C@H](Cc2ccccc2)NC(=O)OCc2cncs2)C(C)C)cs1	–	9.52 µM (active)
Cc1ccc(Cl)c(Nc2ccccc2C(=O)O)c1Cl	2.63% [at 35.3 µM] (inactive)	–

Assay: qHTS assay to identify small molecule antagonists of the retinoid acid receptor (RAR) signaling pathway - cell viability counter screen (AID 1159551); note: nearly all actives have a fitted effect of over 35% in size
Conditions: C3RL4 cells viability, ATP luminescence (CellTiter-Glo), 6 h; series mostly up to 92.4 µM; activity change, negative = cytotoxicity: at the top concentration
Outline: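 C3RL4 cells were seeded overnight at 37 C, then treated with compounds plus 1 uM (final) retinol for 6 h at 37 C. Viability was read as ATP by CellTiter-Glo luminescence after 30 min at room temperature.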

Compound	activity change, negative = cytotoxicity
O=C(/C=C/c1ccccc1)OCCc1ccccc1	0.548% (inactive)
O=C1c2ccccc2C(=O)N1CCc1noc(-c2ccc(CN3CCCCCC3)s2)n1	-0.116% (inactive)
CCCCCCCCCI	-3.05% (inactive)
CN1C(=O)c2ccccc2C1=O	0.717% (inactive)
Cc1cccc(O)c1N	-9.14% (inactive)
CCc1ccccc1	-0.299% (inactive)
CC1(C)[C@H](C(=O)O)N2C(=O)C[C@H]2S1(=O)=O	-0.457% [at 42.5 µM] (inactive)
O=C1c2ccccc2C(=O)C1c1ccc(Br)cc1	-0.184% [at 42.5 µM] (inactive)
CN1CCCN=C1COC(=O)C(O)(c1ccccc1)C1CCCCC1 (stereo not given)	2.24% [at 42.5 µM] (inactive)
CC1CC(OC(=O)C(O)c2ccccc2)CC(C)(C)N1C (stereo not given)	1.13% [at 42.5 µM] (inactive)
CN1CCCC(n2nc(Cc3ccc(Cl)cc3)c3ccccc3c2=O)CC1 (stereo not given)	-2.19% [at 42.5 µM] (inactive)
CC(C)=CCC1C(=O)N(c2ccccc2)N(c2ccccc2)C1=O	0.0527% [at 42.5 µM] (inactive)
Cc1ccc(CO)cc1	2.83% (inactive)
O=C(O)c1cccc(-c2noc(-c3ccccc3F)n2)c1	-10.5% [at 42.5 µM] (inactive)
O=C(CCc1ccc(O)cc1)c1c(O)cc(O)cc1O	6.61% (inactive)
COc1cc(N)c(Cl)cc1C(=O)NC1CCN(CCCOc2ccc(F)cc2)CC1OC (stereo not given)	-0.0078% [at 42.5 µM] (inactive)

Compound	activity change, negative = cytotoxicity
c1ccc(C[n+]2cccc3ccccc32)cc1	1.59% (inactive)
CCC(C)(C)OC	0.22% (inactive)
COc1ccccc1Oc1c(NS(=O)(=O)c2ccc(C(C)(C)C)cc2)nc(-c2ncccn2)nc1OCCO	-2.91% [at 42.5 µM] (inactive)
O=C(O)CCc1nc(-c2ccccc2)c(-c2ccccc2)o1	0.382% [at 42.5 µM] (inactive)
c1cc(N(CC2CO2)CC2CO2)ccc1Cc1ccc(N(CC2CO2)CC2CO2)cc1 (stereo not given)	6.5% (inactive)
COc1ccccc1N1CCN(CC(O)COc2cccc3ccccc23)CC1 (stereo not given)	-12.7% [at 42.5 µM] (inactive)
CC(C)C=O	3.02% (inactive)
COC(=O)CS	-7.72% (inactive)
CCOc1cccc(-n2cc(C(=O)N3CCN(c4cc(C(=O)O)c5ccccc5c4)CC3)nc2-c2ccc(C)cc2)c1	1.65% (inactive)
CCCCC(CC)COP(=O)(O)O (stereo not given)	-1.28% (inactive)
CC(=O)NC1(c2cccc(F)c2)CCN(CC[C@@]2(c3ccc(Cl)c(Cl)c3)CN(c3ccccc3)C(=O)CO2)CC1	-6.36% (inactive)
CCOC(=O)c1ccccc1C(=C1C=C(Br)C(=O)C(Br)=C1)c1cc(Br)c(O)c(Br)c1	2.28% [at 42.5 µM] (inactive)
Cc1ccc(OC(=O)c2ccccc2O)cc1	1.55% (inactive)
C=Cc1ccc(S(=O)(=O)O)cc1	-2.94% (inactive)
C[C@H]1c2cccc(O)c2C(O)=C2C(=O)[C@]3(O)C(O)=C(C(N)=O)C(=O)[C@@H](N(C)C)[C@@H]3[C@@H](O)[C@@H]21	1.13% [at 42.5 µM] (inactive)
CC(C)=CCC/C(C)=C/CC/C(C)=C/C(=O)OCC(=O)[C@@]1(O)CC[C@H]2[C@@H]3CCC4=CC(=O)C=C[C@]4(C)[C@H]3[C@@H](O)C[C@@]21C	0.671% [at 42.5 µM] (inactive)
